Results taken from PubChem BioAssay (EPA / NIEHS).
Results filed as inconclusive are left out. Calls of active or inactive are those of the source. How the source made its calls, unless noted: active means hit-call score of the fitted dose curve at least 0.9, where 1 is the maximum; inconclusive means response in the unintended direction; inactive means score below 0.9.

How the values were obtained:
[1] = read-out: UDP glucuronosyltransferase (UGT1A6), UGT1A6 (gene 54578); experiment: LTEA_HepaRG_UGT1A6: Life Technologies and Expression Analysis (LTEA) Assay for UDP glucuronosyltransferase (UGT1A6) using HepaRG (AID 2283539; active means hit-call score of the fitted dose curve at least 0.9, where 1 is the maximum; inactive means score below 0.9); conditions: mRNA level, 48 h; actives raise or lower the signal
How it was run: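 Endpoint is UGT1A6 transcript induction or loss in a human liver cell line, quantified by TaqMan qRT-PCR 48 h after dosing. Concentrations ran from 100 uM downward in half-log steps in 0.5% DMSO; activity was fitted in both directions versus vehicle.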

[2] = read-out: X-box binding protein 1 (XBP1), XBP1 (gene 7494); experiment: LTEA_HepaRG_XBP1: Life Technologies and Expression Analysis (LTEA) Assay for X-box binding protein 1 (XBP1) using HepaRG (AID 2283540; active means hit-call score of the fitted dose curve at least 0.9, where 1 is the maximum; inactive means score below 0.9); conditions: mRNA level, 48 h; actives raise or lower the signal
How it was run: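 Human HepaRG monolayers receive test chemical for 48 h across an eight-point half-log series starting at 100 uM. XBP1 mRNA gain or loss is scored against DMSO by qRT-PCR.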

[3] = LTEA_HepaRG_LDH_cytotoxicity: Cytotoxicity Assessment in the Life Technologies and Expression Analysis (LTEA) Assay (AID 2283563);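 on AC50: LDH activity released into spent culture medium as a marker of cell death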
How it was run: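 Human HepaRG hepatic cells are treated with test chemicals for 48 h at up to 100 uM in 0.5% DMSO. Cytotoxicity is scored from medium LDH against the vehicle control.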

[4] = Tanguay_ZF_120hpf_MORT_legacy: (Legacy) Oregon State University Tanguay Lab 120 Hour Post-fertilization zebrafish Assay for Mortality (AID 2283633)
How it was run: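 Mortality endpoint from a multiplexed whole-embryo zebrafish screen. Dechorionated wild-type embryos received compound at 6 hpf and remained under static exposure at 28C until 120 hpf, with death noted as a present/absent call.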

[5] = Tanguay_ZF_120hpf_YSE_legacy: (Legacy) Oregon State University Tanguay Lab 120 Hour Post-fertilization zebrafish Assay for Yolk Sac Edema (AID 2283634);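 on AC50: actives raise the incidence of yolk sac edema above the DMSO baseline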
How it was run: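 Readout: presence or absence of yolk sac edema at 120 hpf, fitted upward against DMSO controls. Exposure ran statically from 6 hpf in dechorionated embryos kept at 28C.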

[6] = Tanguay_ZF_120hpf_AXIS_legacy: (Legacy) Oregon State University Tanguay Lab 120 Hour Post-fertilization zebrafish Assay for Body Axis Malformation (AID 2283635);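 on AC50: potency for an increased fraction of larvae scored with body axis malformation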
How it was run: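 Static 6–120 hpf chemical exposure of dechorionated wild-type 5D zebrafish, one per well at 28C; morphology endpoint scored binary at 120 hpf relative to DMSO control.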

[7] = Tanguay_ZF_120hpf_EYE_legacy: (Legacy) Oregon State University Tanguay Lab 120 Hour Post-fertilization zebrafish Assay for Eye Malformation (AID 2283636)
How it was run: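 Read-out is binary presence or absence of eye malformation, scored by brightfield microscopy at 120 hpf. Single larvae were exposed from 6 hpf in embryo medium containing 0.64% DMSO, with DMSO as baseline.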

[8] = Tanguay_ZF_120hpf_SNOU_legacy: (Legacy) Oregon State University Tanguay Lab 120 Hour Post-fertilization zebrafish Assay for Snout Malformation (AID 2283637)
How it was run: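 Snout malformation read as a yes/no call on brightfield images of 120 hpf larvae (Tropical 5D strain). Static exposure began at 6 hpf on dechorionated embryos in 0.64% DMSO, with gain of signal analysed versus DMSO controls.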

[9] = Tanguay_ZF_120hpf_OTIC_legacy: (Legacy) Oregon State University Tanguay Lab 120 Hour Post-fertilization zebrafish Assay for Otic Vesicle Malformation (AID 2283639)
How it was run: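 Tropical 5D wild-type zebrafish embryos statically exposed in 0.64% DMSO at 28C until 120 hpf; 5uM trimethyltin chloride as positive control. Otic vesicle malformation scored present/absent by brightfield; dead embryos not scored; gain fitted versus DMSO.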

[10] = Tanguay_ZF_120hpf_PE_legacy: (Legacy) Oregon State University Tanguay Lab 120 Hour Post-fertilization zebrafish Assay for Pericardial Edema (AID 2283640);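 on AC50: potency for increased incidence of pericardial edema versus DMSO baseline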
How it was run: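 Read-out is the presence or absence of pericardial edema at 120 hpf under brightfield, with gain of signal fitted against DMSO controls. Larvae (5D wild-type) were statically exposed at 28C with 0.64% final DMSO.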

[11] = Tanguay_ZF_120hpf_BRAI_legacy: (Legacy) Oregon State University Tanguay Lab 120 Hour Post-fertilization zebrafish Assay for Brain Malformation (AID 2283641)
How it was run: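 Brain malformation in Tropical 5D zebrafish was recorded as a binary endpoint after static compound exposure from early development to 120 hpf at 28C. Activity was analysed against DMSO as negative control.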

[12] = target: Cellular tumor antigen p53 (Homo sapiens) (UniProt P04637); experiment: TOX21_p53_BLA_p2_ratio: Tox21 HCT-116 p53 Agonism Beta-lactamase Assay, Ratio, Phase 2 (AID 2283592)
Sequence of Cellular tumor antigen p53 (Homo sapiens) (P04637 whole entry, looked up): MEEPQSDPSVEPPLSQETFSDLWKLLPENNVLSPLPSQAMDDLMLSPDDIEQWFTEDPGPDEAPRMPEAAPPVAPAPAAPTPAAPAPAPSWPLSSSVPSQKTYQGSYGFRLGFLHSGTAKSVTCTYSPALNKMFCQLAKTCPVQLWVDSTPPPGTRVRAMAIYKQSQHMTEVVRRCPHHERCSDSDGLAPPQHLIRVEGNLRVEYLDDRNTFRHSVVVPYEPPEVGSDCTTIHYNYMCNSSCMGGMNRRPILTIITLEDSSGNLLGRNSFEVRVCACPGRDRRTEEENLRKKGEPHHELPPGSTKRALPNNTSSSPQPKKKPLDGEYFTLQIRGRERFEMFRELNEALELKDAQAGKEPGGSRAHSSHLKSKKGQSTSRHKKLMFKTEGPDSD
How it was run: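 An inducible beta-lactamase reporter in HCT116 cells signals p53 pathway activation. After 16 h chemical exposure at 37C, cells load CCF4-AM substrate for 2 h at room temperature; activity is the cleaved/uncleaved emission ratio relative to DMSO.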

[13] = target: Cellular tumor antigen p53 (Homo sapiens) (UniProt P04637); experiment: TOX21_p53_BLA_p3_ratio: Tox21 HCT-116 p53 Agonism Beta-lactamase Assay, Ratio, Phase 3 (AID 2283596)
How it was run: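 HCT116 p53-bla cells (4000/well) given compound in DMSO (217-fold dilution) after 5 h, incubated 16 h at 37C. CCF4-AM substrate 2 h at room temperature; 460/530 nm emission ratio, gain fitted against DMSO.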

[14] = target: Cellular tumor antigen p53 (Homo sapiens) (UniProt P04637); experiment: TOX21_p53_BLA_p5_ratio: Tox21 HCT-116 p53 Agonism Beta-lactamase Assay, Ratio, Phase 5 (AID 2283599)
How it was run: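 Beta-lactamase reporter ratio (blue 460 nm over green 530 nm, 405 nm excitation) after 2 h CCF4-AM loading, in HCT-116 cells exposed 16 h at 37 C to compounds pinned at 217-fold dilution. Increases relative to DMSO baseline scored.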

[15] = TOX21_p53_BLA_p5_viability: Viability Assessment in the Tox21 HCT-116 p53 Agonism Beta-lactamase Assay, Phase 5 (AID 2283600)
How it was run: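 Counter-readout for cytotoxicity: ATP-dependent luminescence from CellTiter-Glo, read in the beta-lactamase wells after 30 min at RT, following a 16 h compound exposure at 37C.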

[16] = target: Cellular tumor antigen p53 (Homo sapiens) (UniProt P04637); experiment: TOX21_p53_BLA_p4_ratio: Tox21 HCT-116 p53 Agonism Beta-lactamase Assay, Ratio, Phase 4 (AID 2283601)
How it was run: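 Signal is the blue/green (460nm/530nm) ratio of cleaved versus uncleaved CCF4-AM substrate, read after 2 h substrate loading. Cells were HCT116 carrying the p53-responsive beta-lactamase reporter, dosed 16 h at 37C, 5% CO2; CellTiter-Glo measured in parallel.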

[17] = Tanguay_ZF_120hpf_JAW_legacy: (Legacy) Oregon State University Tanguay Lab 120 Hour Post-fertilization zebrafish Assay for Jaw Malformation (AID 2283638);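 on AC50: active means more embryos with jaw malformation than DMSO controls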
How it was run: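 Static waterborne exposure of dechorionated wild-type (Tropical 5D) zebrafish from 6 to 120 hpf at 28C, 0.64% DMSO vehicle; 5uM trimethyltin chloride served as positive control. Jaw morphology recorded as binary at 120 hpf.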

[18] = ATG_XTT_Cytotoxicity: Cytotoxicity Assessment in the Attagene TRANS-FACTORIAL HepG2 Assay (AID 2283584)
How it was run: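 Transfect HepG2 with GAL4-UAS reporter units, dose compound, incubate 24 h, then measure viable cell number by XTT. Fit concentration response against DMSO baseline.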

[19] = TOX21_p53_BLA_p2_viability: Viability Assessment in the Tox21 HCT-116 p53 Agonism Beta-lactamase Assay, Phase 2 (AID 2283591);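 further: actives lower the ATP signal meaning cytotoxicity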
How it was run: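 Cytotoxicity readout: CellTiter-Glo ATP luminescence, 30 min at room temperature, after the beta-lactamase read. Cells were HCT116 exposed 16 h at 37C to compounds pin-transferred at 217-fold dilution from DMSO stocks.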

[20] = TOX21_p53_BLA_p4_viability: Viability Assessment in the Tox21 HCT-116 p53 Agonism Beta-lactamase Assay, Phase 4 (AID 2283597);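 further: hits lower the luminescence signal meaning cytotoxicity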
How it was run: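 Compound exposure of HCT116 cells lasts 16 h at 37C, 5% CO2, with DMSO stocks diluted 217-fold. Cellular ATP is then quantified by CellTiter-Glo luminescence after 30 min at room temperature.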

## Cc1nc(-c2ccccn2)ncc1C(=O)Nn1cc(C)c2cc(F)ccc21
[1]
  AC50: 78.5 µM (active)
[2]
  outcome: inactive
[3]
  outcome: inactive
[4]
  outcome: inactive
[5]
  outcome: inactive
[6]
  outcome: inactive
[7]
  outcome: inactive
[8]
  outcome: inactive
[9]
  outcome: inactive
[10]
  outcome: inactive
[11]
  outcome: inactive

## O=C(O)c1ccc2c(c1)nc(C(=O)NC1CCN(C3CC3)CC1)n2Cc1cc(-c2ccc(Cl)s2)on1
[1]
  outcome: inactive
[2]
  outcome: inactive
[3]
  outcome: inactive
[12]
  outcome: inactive
[13]
  outcome: inactive
[14]
  outcome: inactive
[15]
  outcome: inactive
[16]
  outcome: inactive
[4]
  outcome: inactive
[5]
  outcome: inactive
[6]
  outcome: inactive
[8]
  outcome: inactive
[17]
  outcome: inactive
[11]
  outcome: inactive

## C=CN1CCCC1=O
[1]
  outcome: inactive
[2]
  outcome: inactive
[3]
  outcome: inactive
[18]
  outcome: inactive
[19]
  outcome: inactive
[12]
  outcome: inactive
[13]
  outcome: inactive
[20]
  outcome: inactive
[14]
  outcome: inactive
[15]
  outcome: inactive
[16]
  outcome: inactive
[4]
  outcome: inactive
[5]
  outcome: inactive
[6]
  outcome: inactive
[7]
  outcome: inactive
[8]
  outcome: inactive
[17]
  outcome: inactive
[9]
  outcome: inactive

## C=CCc1cc(S(=O)(=O)c2ccc(O)c(CC=C)c2)ccc1O
[1]
  AC50: 80.7 µM (active)
[2]
  AC50: 66.7 µM (active)
[3]
  AC50: 76.7 µM (active)
[18]
  outcome: inactive
[4]
  outcome: inactive
[5]
  outcome: inactive
[6]
  outcome: inactive
[7]
  outcome: inactive
[8]
  outcome: inactive
[17]
  outcome: inactive
[9]
  outcome: inactive
[11]
  outcome: inactive

## c1ccc(C(O[C@@H]2CCCN(CCc3ccc4c(c3)OCO4)C2)c2ccccc2)cc1
[1]
  AC50: 83 µM (active)
[2]
  outcome: inactive
[3]
  AC50: 74.7 µM (active)
[12]
  AC50: 70.1 µM (active)
[13]
  outcome: inactive
[20]
  outcome: inactive
[14]
  outcome: inactive
[16]
  outcome: inactive
[4]
  outcome: inactive
[5]
  AC50: 24.7 µM (active)
[6]
  AC50: 34.7 µM (active)
[7]
  AC50: 36.5 µM (active)
[8]
  AC50: 44.2 µM (active)
[17]
  AC50: 44.8 µM (active)
[9]
  AC50: 45.8 µM (active)
[10]
  AC50: 36 µM (active)
[11]
  AC50: 42 µM (active)

## CCCCCCCC/C=C\CCCCCCCC(=O)OC[C@@H](O)[C@H]1OC[C@H](O)[C@H]1O
[1]
  outcome: inactive
[3]
  outcome: inactive
[18]
  outcome: inactive
[19]
  outcome: inactive
[12]
  outcome: inactive
[13]
  outcome: inactive
[14]
  outcome: inactive
[15]
  outcome: inactive
[16]
  outcome: inactive
[4]
  outcome: inactive
[6]
  outcome: inactive
[7]
  outcome: inactive
[8]
  outcome: inactive
[9]
  outcome: inactive
[10]
  outcome: inactive

## CCc1ccc(O)c(C(C)(C)C)c1
[1]
  outcome: inactive
[3]
  outcome: inactive
[18]
  outcome: inactive
[19]
  AC50: 69.5 µM (active)
[12]
  AC50: 69.7 µM (active)
[13]
  outcome: inactive
[20]
  AC50: 79.1 µM (active)
[15]
  outcome: inactive
[16]
  AC50: 53.1 µM (active)
[4]
  outcome: inactive
[5]
  outcome: inactive
[7]
  outcome: inactive
[8]
  outcome: inactive
[9]
  outcome: inactive
[11]
  outcome: inactive
